# Laboratory results as given in PubChem BioAssay (NCATS).
# Records with an inconclusive call do not appear. Entries that show only a call come without a potency. Calls of active or inactive are those of the source. Unless noted, calls follow the shape of the full dose curve.
# Key:
# [1] = Primary qHTS for Huh7 cytotoxicity: counterscreen for inhibitors of MERS-S pseudotyped particle cell entry (AID 1479147); details: outcome: dose series up to 57.1 µM unless noted
# [2] = Primary qHTS for inhibitors of MERS-S pseudo-typed particle cell entry (AID 1479149); details: outcome: dose series up to 57.1 µM unless noted; also: nearly all actives have a fitted effect of over 60% in size
# [3] = Primary qHTS for Vero E6 cytotoxicity: counterscreen for inhibitors of SARS-S pseudo-typed particle cell entry (AID 1479150); also: potency is read from the fitted curve at half-maximal effect
# [4] = Confirmatory qHTS for VERO E6 Cytotoxicity Assay: Counterscreen for SARS-CoV-2 CPE Assay (AID 1508605); also: series mostly up to about 20 µM; nearly all actives have a fitted effect of over 60% in size
# [5] = Primary qHTS for inhibitors of La Crosse Virus (LACV) - induced cell death in SH-SY5Y cells (AID 1508616; active = well fitted curve in the direction sought with a large enough effect; an effect the other way counts as inactive or inconclusive; also: potency is read from the fitted curve at half-maximal effect)
# Outline: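 Cytopathicity rescue screen: compounds pinned onto SH-SY5Y cells, which are then infected with LACV (MOI 0.01) and held 6 days at 37C. Percent activity is scaled between infected DMSO control and uninfected DMSO control.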
# [6] = target: Calcium and integrin-binding protein 1 (Homo sapiens) (UniProt Q99828); test: Validation qHTS for Identification of Calcium Integrin Binding protein 1 (CIB1) Competitor (AID 1508618; active = well fitted curve in the direction sought with a large enough effect; an effect the other way counts as inactive or inconclusive)
# Outline: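 Displacement of FITC-alphaIIb peptide (100 nM) from CIB1-GST (1 uM) is monitored by polarization in quantitative HTS format; buffer carries 5 mM CaCl2 and 125 mM NaCl at pH 7.4, incubations are at room temperature.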
# [7] = target: Calcium and integrin-binding protein 1 (Homo sapiens) (UniProt Q99828); test: Primary qHTS for Identification of Calcium Integrin Binding Protein 1 (CIB1) Competitor (AID 1508620; active = well fitted curve in the direction sought with a large enough effect; an effect the other way counts as inactive or inconclusive;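 also: GST tagged CIB1 binding a fluorescein labelled alphaIIb integrin peptide tracer; top concentration of the series differs between compounds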)
# Outline: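 Fluorescence polarization competition: CIB1-GST (1 uM final) preincubated with compound 15 min at room temperature, then FITC-labeled alphaIIb peptide (100 nM final) added for another 15 min. Polarization read at Ex 480/Em 540.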
# [8] = Confirmatory qHTS for activators (rescue) of SARS-CoV-2 Cytopathic Effect (CPE) (AID 1508606); also: nearly all actives have a fitted effect of over 70% in size
# Sequence of Calcium and integrin-binding protein 1 (Homo sapiens) (Q99828 whole entry, looked up): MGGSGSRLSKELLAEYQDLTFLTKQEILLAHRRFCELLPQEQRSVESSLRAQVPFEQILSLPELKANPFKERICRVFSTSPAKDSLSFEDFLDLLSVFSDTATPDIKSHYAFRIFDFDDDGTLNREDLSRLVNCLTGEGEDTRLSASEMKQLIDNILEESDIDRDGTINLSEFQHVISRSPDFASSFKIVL
compound,measurement,setting,value
C=CC[C@]1(O)CC[C@H]2[C@@H]3CCC4=CCCC[C@@H]4[C@H]3CC[C@@]21C,outcome,[1],inactive [at 114 µM]
same,outcome,[2],inactive
same,Potency,[3],inactive
CCOC(=O)c1ccccc1C(=O)OCC,outcome,[1],inactive
same,outcome,[2],inactive
same,Potency,[3],inactive
CC(=O)O[C@H]1CC[C@H]2[C@@H]3CCC4=CC(=O)CCC4=C3C=C[C@]12C,outcome,[1],inactive
same,outcome,[2],inactive
same,Potency,[3],inactive
O=C(C[C@@H]1NCCC[C@H]1O)Cn1cnc2cc(Br)c(Cl)cc2c1=O,outcome,[1],inactive
same,outcome,[2],inactive
same,Potency,[3],inactive
O=C/C=C/c1ccccc1,outcome,[1],inactive
same,outcome,[2],inactive
same,Potency,[3],inactive
CC(C)CCON=O,outcome,[1],inactive
same,outcome,[2],inactive
same,Potency,[3],inactive
NCC(O)c1cccc(O)c1 (stereo unspecified),outcome,[1],inactive
same,outcome,[2],inactive
same,Potency,[3],inactive
C[N+]1(C)CCCCC1COC(=O)C(O)(c1ccccc1)c1ccccc1 (stereo unspecified),outcome,[1],inactive
same,outcome,[2],inactive
same,Potency,[3],inactive
ClC1C(Cl)C(Cl)C(Cl)C(Cl)C1Cl (stereo unspecified),outcome,[1],inactive
same,outcome,[2],inactive
same,Potency,[3],inactive
CCCC(=O)OC(C(Cl)(Cl)Cl)P(=O)(OC)OC (stereo unspecified),outcome,[1],inactive
same,outcome,[2],inactive [at 114 µM]
same,Potency,[3],inactive
CCC1C(C)=NN=C(c2ccc(OC)c(OC)c2)c2cc(OC)c(OC)cc21 (stereo unspecified),outcome,[1],inactive
same,outcome,[2],inactive
same,Potency,[3],inactive
O=c1c2ccccc2[se]n1-c1ccccc1,outcome,[4],inactive
same,Potency,[5],inactive
C=CCN1CC[C@]23c4c5ccc(O)c4O[C@H]2/C(=N/NC(=O)c2ccccc2)CC[C@@]3(O)[C@H]1C5,Potency,[5],inactive
C[C@@H]1[C@@H]2Cc3ccc(O)cc3[C@@]1(C)CCN2CC1CC1,Potency,[5],inactive
CN1[C@H]2CC[C@@H]1[C@@H](C(=O)O)[C@@H](OC(=O)c1ccccc1)C2,outcome,[1],inactive [at 114 µM]
same,outcome,[2],inactive [at 114 µM]
same,Potency,[3],inactive
CCN(CC)C(=O)N[C@H]1C[C@@H]2c3cccc4[nH]cc(c34)C[C@H]2N(C)C1,outcome,[1],inactive
same,outcome,[2],inactive
same,Potency,[3],inactive
CC(C)(O)[C@@H]1[C@H]2OC(=O)[C@@H]1[C@]1(O)C[C@H]3O[C@]34C(=O)O[C@H]2[C@]14C,outcome,[1],inactive
same,outcome,[2],inactive
same,Potency,[3],inactive
COc1ccc(OC)c(C(O)C(C)N)c1 (stereo unspecified),outcome,[1],inactive
same,outcome,[2],inactive
same,Potency,[3],inactive
same,Potency,[5],inactive
same,Potency,[6],inactive
CCCCCCC(C)(C)c1ccc([C@@H]2C[C@H](O)CC[C@H]2CCCO)c(O)c1,Potency,[5],inactive
O=C1OC2(c3cc(Br)c(O)cc3Oc3c2cc(Br)c(O)[c]3[Hg])c2ccccc21 (stereo unspecified),outcome,[2],inactive
CCCN(CCC)CCc1c[nH]c2ccc(C(N)=O)cc12,Potency,[5],inactive
COc1cc2c(cc1OC)[C@@]13CCN4CC5=CCO[C@H]6CC(=O)N2[C@H]1[C@H]6[C@H]5C[C@H]43,outcome,[1],inactive
same,outcome,[2],inactive
same,Potency,[3],inactive
same,Potency,[7],inactive
CC[C@H](C)[C@H]1O[C@]2(C=C[C@@H]1C)C[C@@H]1C[C@@H](C/C=C(\C)[C@@H](O[C@H]3C[C@H](OC)[C@@H](O[C@H]4C[C@H](OC)[C@@H](O)[C@H](C)O4)[C@H](C)O3)[C@@H](C)/C=C/C=C3\CO[C@@H]4[C@H](O)C(C)=C[C@@H](C(=O)O1)[C@]34O)O2,outcome,[1],inactive
same,Potency,[3],inactive
CCN(CCCl)Cc1ccccc1Br,Potency,[5],2.82 µM (active)
CC1CCC(C(C)C)C(OC(=O)c2ccccc2N)C1 (stereo unspecified),outcome,[1],inactive
same,outcome,[2],inactive
same,Potency,[3],inactive
CCOc1ccc2c3c1O[C@H]1[C@@H](O)C=C[C@H]4[C@@H](C2)N(C)CC[C@@]341,outcome,[1],inactive
same,outcome,[2],inactive
same,Potency,[3],inactive
CCCn1c(C)c(C(=O)c2ccc3ccccc3c2)c2ccccc21,Potency,[5],inactive
CC(=O)c1c(O)c(C)c(O)c(Cc2c(O)c3c(c(C(=O)/C=C/c4ccccc4)c2O)OC(C)(C)C=C3)c1O,Potency,[5],inactive
CCCCNCC(O)c1ccc(O)cc1 (stereo unspecified),outcome,[1],inactive
same,outcome,[2],inactive
same,Potency,[3],inactive
NC(Cc1ccc(N(CCCl)CCCl)cc1)C(=O)O (stereo unspecified),Potency,[5],0.794 µM (active)
C[Se]C[C@H](N)C(=O)O,Potency,[5],inactive
Cn1sc(Cl)cc1=O,outcome,[1],inactive
same,outcome,[2],inactive
same,Potency,[3],inactive
CC[N+](C)(CC)CCOC(=O)C(O)(c1ccccc1)c1ccccc1,outcome,[1],inactive
same,outcome,[2],inactive
same,Potency,[3],inactive
C[C@@H]([C@H](O)c1ccccc1)N(C)C,outcome,[1],inactive
same,outcome,[2],inactive
same,Potency,[3],inactive
COC([CH2][Hg])CNC(=O)c1ccccc1OCC(=O)O (stereo unspecified),Potency,[3],3.55 µM (active)
COc1ccc2c(c1)c(CCN1CCOCC1)c(C)n2C(=O)c1cccc(Cl)c1Cl,Potency,[5],inactive
N[C@@H](Cn1ccc(=O)[nH]c1=O)C(=O)O,Potency,[5],inactive
O=C1C2CC=CCC2C(=O)N1SC(Cl)(Cl)Cl (stereo unspecified),Potency,[3],20 µM (active)
CC[C@H]1CN2CC[C@H]1C[C@@H]2[C@@H](O)c1ccnc2ccc(OC)cc12,outcome,[1],inactive
same,Potency,[3],inactive
same,outcome,[4],inactive
same,outcome,[8],inactive
